Source: PubChem BioAssay
Shown are actives, neighbours in structure and some others; about 2.9% of the full set was active somewhere.
MEKK3 PB1 HTS: MEKK3-MEK5 PB1 interaction, increase or decrease | bead-based flow cytometry, Alexa488-MEK5 binding to MEKK3; actives lie on both sides; 0 = blocked by unlabeled MEK5, 100 = vehicle | Q99759 | 290,000 compounds, 1.4% hits | binding response (% of control), % at 10 µM;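 active = binding response more than 3 SD above or below the average of its plate-row segment, actives on both sides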;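 also: Alexa488 bead fluorescence after subtracting the streptavidin-only scavenger bead signal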
Target sequence (Q99759 whole entry, looked up): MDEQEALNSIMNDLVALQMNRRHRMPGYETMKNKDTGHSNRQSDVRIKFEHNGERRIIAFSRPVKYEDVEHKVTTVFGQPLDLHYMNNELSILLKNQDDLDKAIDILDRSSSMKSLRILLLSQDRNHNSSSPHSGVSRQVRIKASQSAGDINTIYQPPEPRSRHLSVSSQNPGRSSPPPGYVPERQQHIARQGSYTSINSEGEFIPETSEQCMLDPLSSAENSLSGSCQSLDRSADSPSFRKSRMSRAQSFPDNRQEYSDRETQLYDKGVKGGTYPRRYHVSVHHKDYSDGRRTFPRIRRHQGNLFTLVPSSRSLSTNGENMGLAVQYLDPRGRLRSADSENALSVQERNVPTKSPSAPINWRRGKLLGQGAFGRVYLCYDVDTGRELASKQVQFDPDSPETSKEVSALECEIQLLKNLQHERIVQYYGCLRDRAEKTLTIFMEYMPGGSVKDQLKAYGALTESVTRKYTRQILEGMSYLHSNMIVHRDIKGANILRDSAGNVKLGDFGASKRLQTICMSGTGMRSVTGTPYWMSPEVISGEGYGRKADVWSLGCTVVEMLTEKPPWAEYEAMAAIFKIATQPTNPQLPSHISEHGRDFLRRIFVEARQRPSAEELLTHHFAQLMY
B2AR ag: activates human beta-2 adrenergic receptor causing internalization; P07550; Am2.2-beta2AR cells, FAP receptor internalization, flow cytometry; response, % (concentration not given with the values); 340,000 compounds, 0.43% hits; AID 504454;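 active = response above a set limit, near 3 SD of response in nonfluorescent compounds, cut at about 42% in these data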
MEKK2wt PB1 HTS: raises or lowers MEK5 binding to wildtype human MEKK2 PB1 domain; Q9Y2U5; bead flow cytometry, Alexa488-MEK5 binding to MEKK2 WT; actives lie on both sides; binding response (% of control), % at 10 µM; 290,000 compounds, 1.1% hits; in the data active = binding response below about 67% or above about 130%
MEKK2 mut-MEK5: signal of MEK5 binding to mutant human MEKK2 PB1 domain; bead flow cytometry, Alexa488-MEK5 binding to MEKK2 mutant; percent response, % at 10 µM; 290,000 compounds, 0.35% hits; in the data active = percent response above about 24%, passing the limit was not always enough
GRK2 aptamer HTS: human GRK2 inhibition via aptamer displacement. P25098. bead flow cytometry, FAM-aptamer displacement from GRK2. inhibition of aptamer binding, % at 10 µM. 330,000 compounds, 0.59% hits;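 active = inhibition of aptamer binding above 40%, roughly 3 SD of noise, on plates passing a quality check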;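 also: median bead fluorescence of bound FAM aptamer so fluorescent compounds give negative values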
MEKK2wt confirm: raises or lowers MEK5 binding to wildtype human MEKK2, retest; 5,900 compounds, 2.4% hits; bead flow cytometry, Alexa488-MEK5 binding to MEKK2 WT; actives lie on both sides; binding response (% of control), % at 10 µM; shares compounds with MEKK3 PB1 HTS; in the data active = binding response below about 16% or above about 210%; inactive = in between
MEKK2mut-MEK5: signal of MEK5 binding to mutant human MEKK2, retest | AID 1893 | shares compounds with MEKK3 PB1 HTS | 5,900 compounds, 2% hits | percent response, % at 10 µM | bead flow cytometry, Alexa488-MEK5 binding to MEKK2 mutant; in the data active = percent response mostly above about 71%, no sharp cut-off; inactive = mostly below about 38%;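 also: higher means compound restores mutant binding toward wildtype level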
MEKK3-MEK5 inh: MEKK3-MEK5 PB1 inhibition, single concentration confirmation | binding response (% of control), % at 10 µM | 5,900 compounds, 1.8% hits | bead flow cytometry, Alexa488-MEK5 binding to MEKK3; hits give low values | shares compounds with MEKK3 PB1 HTS | AID 1894;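 active = binding response below 72% of control, or above a set upper limit, though filed actives all read lower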;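 also: 100% = DMSO only wells and 0% = binding blocked by excess unlabeled MEK5; lower values mean stronger disruption of MEK5 binding to MEKK3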
* = called active by the depositor; [ ] = remark or other dose.

Screening Cc1[nH]c(C)c(S(=O)(=O)Nc2cccc(Cl)c2C)c1C(=O)N1CCCC1 returned MEKK3 PB1 HTS 95, B2AR ag 1, MEKK2wt PB1 HTS 96, MEKK2 mut-MEK5 -3 and GRK2 aptamer HTS 0.
For COC(C[C@@H](O)CC(=O)COCc1ccccc1)OC the results were MEKK3 PB1 HTS 96, B2AR ag -4, MEKK2wt PB1 HTS 95 and MEKK2 mut-MEK5 4.
For O=C(Cn1cnc2cc([N+](=O)[O-])ccc2c1=O)Nc1cccc2ccccc12 the results were MEKK3 PB1 HTS 96, B2AR ag -1, MEKK2wt PB1 HTS 93, MEKK2 mut-MEK5 2 and GRK2 aptamer HTS 0.
For CCCSc1ncnc2sc(C)c(C)c12 the results were MEKK3 PB1 HTS 4.0*[inhibitor], B2AR ag -6, MEKK2wt PB1 HTS 8.0*[inhibitor], MEKK2 mut-MEK5 -46, GRK2 aptamer HTS 1, MEKK2wt confirm 10*[inhibitor], MEKK2mut-MEK5 -37 and MEKK3-MEK5 inh 52*.
CC(=O)N1N=C(c2ccc(NS(=O)(=O)c3ccccc3)cc2)CC1c1ccco1 (configuration not stated) was read as B2AR ag -5 and GRK2 aptamer HTS 1.
For Cc1ccc(S(=O)(=O)N(CC(=O)N2CCc3ccccc3C2)c2ccc(Cl)c(Cl)c2)cc1 the results were MEKK3 PB1 HTS 146*, B2AR ag 4, MEKK2wt PB1 HTS 111, MEKK2 mut-MEK5 1, GRK2 aptamer HTS 0, MEKK2wt confirm 99, MEKK2mut-MEK5 6 and MEKK3-MEK5 inh 106.
Screening CC(C)OC(=O)C(C)Oc1ccc(C(=O)NCCc2ccccc2)cc1 (configuration not stated) returned MEKK3 PB1 HTS 123*, B2AR ag 11, MEKK2wt PB1 HTS 110, MEKK2 mut-MEK5 4, GRK2 aptamer HTS 5, MEKK2wt confirm 104, MEKK2mut-MEK5 6 and MEKK3-MEK5 inh 100.
`COc1ccc(C(O)(C(=O)NNc2ccc(C)cc2)c2cccs2)cc1` (configuration not stated) gave MEKK3 PB1 HTS 122*, B2AR ag 7, MEKK2wt PB1 HTS 115, MEKK2 mut-MEK5 5, GRK2 aptamer HTS 0, MEKK2wt confirm 101, MEKK2mut-MEK5 -1 and MEKK3-MEK5 inh 106.
Screening O=C(CSc1nc2cc(S(=O)(=O)N3CCOCC3)ccc2o1)Nc1c(F)cccc1F returned MEKK3 PB1 HTS 99, B2AR ag 3, MEKK2wt PB1 HTS 94, MEKK2 mut-MEK5 -9 and GRK2 aptamer HTS 8.
O=C(CSc1nc2cc(S(=O)(=O)N3CCOCC3)ccc2o1)NC1CCCc2ccccc21 (configuration not stated) was read as MEKK3 PB1 HTS 2.0*[inhibitor], B2AR ag 3, MEKK2wt PB1 HTS 3.0*[inhibitor], MEKK2 mut-MEK5 -21, GRK2 aptamer HTS 1, MEKK2wt confirm 98, MEKK2mut-MEK5 0 and MEKK3-MEK5 inh 101.
`Cc1ccc(NC(=O)Cn2nc(-c3ccccc3)nc2-c2ccccc2)c(C)c1` gave MEKK3 PB1 HTS 150*, B2AR ag -1, MEKK2wt PB1 HTS 108, MEKK2 mut-MEK5 1, GRK2 aptamer HTS 5, MEKK2wt confirm 105, MEKK2mut-MEK5 7 and MEKK3-MEK5 inh 104.
Fc1ccc(-n2c(-c3cccs3)nc3nc4ccccc4nc32)cc1 was read as MEKK3 PB1 HTS 134*, B2AR ag 20, MEKK2wt PB1 HTS 100, MEKK2 mut-MEK5 0, GRK2 aptamer HTS 3, MEKK2wt confirm 99, MEKK2mut-MEK5 0 and MEKK3-MEK5 inh 100.
For COc1cc(OC)cc(C(=O)N2CCN(C3CCC(C)CC3)CC2)c1 (configuration not stated) the results were B2AR ag 3.
CC(C)(c1ccccc1)c1ccc(OCCCN2CCNCC2)cc1 was read as MEKK3 PB1 HTS 113, B2AR ag 41, MEKK2wt PB1 HTS 150*, MEKK2 mut-MEK5 15, GRK2 aptamer HTS 0, MEKK2wt confirm 125, MEKK2mut-MEK5 10 and MEKK3-MEK5 inh 105.
c1ccc(-c2cc(-c3nnc4n3N=C(c3ccc5ccccc5c3)CS4)[nH]n2)cc1 was read as MEKK3 PB1 HTS 107, B2AR ag 1, MEKK2wt PB1 HTS 71*[inhibitor], MEKK2 mut-MEK5 -1, GRK2 aptamer HTS 1, MEKK2wt confirm 75, MEKK2mut-MEK5 -17 and MEKK3-MEK5 inh 98.
Cc1ccc(OCC(=O)N/N=C/c2cn(Cc3ccccc3)c3ccccc23)cc1 was read as MEKK3 PB1 HTS 143*, B2AR ag 3, MEKK2wt PB1 HTS 102, MEKK2 mut-MEK5 0, GRK2 aptamer HTS 2, MEKK2wt confirm 94, MEKK2mut-MEK5 -9 and MEKK3-MEK5 inh 105.
O=C(O)c1ccc(Cn2cc(/C=C\[N+](=O)[O-])c3ccccc32)o1 was read as MEKK3 PB1 HTS 107, B2AR ag 1, MEKK2wt PB1 HTS 104, MEKK2 mut-MEK5 10 and GRK2 aptamer HTS 0.
Screening N#Cc1nc(-c2cccs2)oc1NCCN1CCOCC1 returned B2AR ag -8 and GRK2 aptamer HTS 0.
For CCCCCc1cc(=O)oc2c(C(CCN3CCCC(C)C3)c3ccc(N(C)C)cc3)c(OC)cc(OC)c12 (configuration not stated) the results were MEKK3 PB1 HTS 116, B2AR ag 17, MEKK2wt PB1 HTS 149*, MEKK2 mut-MEK5 50*, GRK2 aptamer HTS 0, MEKK2wt confirm 178, MEKK2mut-MEK5 39 and MEKK3-MEK5 inh 110.
For O=C(O)Cc1ccc(N=Nc2c(O)c(C(=O)O)cc3ccccc23)cc1 the results were MEKK3 PB1 HTS 99, B2AR ag 9, MEKK2wt PB1 HTS 91, MEKK2 mut-MEK5 4 and GRK2 aptamer HTS 1.
